The text below walks through data of ChEMBL document CHEMBL3988442, “University of Dundee, Small-Polar-MMV Screening Library” (2021).

For some assays here: Entries with a potency or affinity are not part of this list.

Set-up in all cases: scale not given: direction of the effect not stated beside the values
The target in experiment [1] is Protein translocase subunit SecA (Escherichia coli (strain K12)) (UniProt P10408). Briefly: Assay to Identify E. coli SecA ATPase Inhibitors. Format: functional. The note with it: 30 µM.
Protein translocase subunit SecA (Escherichia coli (strain K12)), sequence (P10408 whole entry): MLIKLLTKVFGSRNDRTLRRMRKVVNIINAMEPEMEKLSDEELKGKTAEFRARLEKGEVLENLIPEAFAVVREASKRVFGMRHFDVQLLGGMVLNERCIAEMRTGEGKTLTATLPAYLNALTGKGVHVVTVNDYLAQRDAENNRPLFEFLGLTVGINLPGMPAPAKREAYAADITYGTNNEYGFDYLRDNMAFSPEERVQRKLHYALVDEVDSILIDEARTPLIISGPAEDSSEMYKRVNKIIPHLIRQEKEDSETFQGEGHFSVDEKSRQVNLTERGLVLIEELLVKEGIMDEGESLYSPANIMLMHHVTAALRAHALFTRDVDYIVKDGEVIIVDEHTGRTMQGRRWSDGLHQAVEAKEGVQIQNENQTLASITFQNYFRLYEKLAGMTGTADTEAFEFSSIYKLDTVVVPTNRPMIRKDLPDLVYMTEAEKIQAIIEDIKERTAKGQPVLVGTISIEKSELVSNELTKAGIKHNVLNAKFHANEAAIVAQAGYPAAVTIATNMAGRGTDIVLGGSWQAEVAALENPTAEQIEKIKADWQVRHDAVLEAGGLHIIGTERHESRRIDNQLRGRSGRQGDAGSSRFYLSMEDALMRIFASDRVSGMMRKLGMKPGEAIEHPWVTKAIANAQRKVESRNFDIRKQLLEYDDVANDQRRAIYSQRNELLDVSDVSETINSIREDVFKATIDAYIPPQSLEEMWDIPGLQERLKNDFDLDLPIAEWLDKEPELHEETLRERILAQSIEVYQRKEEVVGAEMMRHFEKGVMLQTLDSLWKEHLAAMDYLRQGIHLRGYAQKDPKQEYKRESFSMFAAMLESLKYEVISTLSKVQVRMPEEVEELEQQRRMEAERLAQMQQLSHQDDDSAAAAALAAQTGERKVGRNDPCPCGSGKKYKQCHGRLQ
Experiment [2] concerns the target T1, Ubiquitin-activating enzyme e1, putative (Leishmania donovani (strain BPK282A1)) (UniProt E9BSI1).
T1 sequence (whole entry): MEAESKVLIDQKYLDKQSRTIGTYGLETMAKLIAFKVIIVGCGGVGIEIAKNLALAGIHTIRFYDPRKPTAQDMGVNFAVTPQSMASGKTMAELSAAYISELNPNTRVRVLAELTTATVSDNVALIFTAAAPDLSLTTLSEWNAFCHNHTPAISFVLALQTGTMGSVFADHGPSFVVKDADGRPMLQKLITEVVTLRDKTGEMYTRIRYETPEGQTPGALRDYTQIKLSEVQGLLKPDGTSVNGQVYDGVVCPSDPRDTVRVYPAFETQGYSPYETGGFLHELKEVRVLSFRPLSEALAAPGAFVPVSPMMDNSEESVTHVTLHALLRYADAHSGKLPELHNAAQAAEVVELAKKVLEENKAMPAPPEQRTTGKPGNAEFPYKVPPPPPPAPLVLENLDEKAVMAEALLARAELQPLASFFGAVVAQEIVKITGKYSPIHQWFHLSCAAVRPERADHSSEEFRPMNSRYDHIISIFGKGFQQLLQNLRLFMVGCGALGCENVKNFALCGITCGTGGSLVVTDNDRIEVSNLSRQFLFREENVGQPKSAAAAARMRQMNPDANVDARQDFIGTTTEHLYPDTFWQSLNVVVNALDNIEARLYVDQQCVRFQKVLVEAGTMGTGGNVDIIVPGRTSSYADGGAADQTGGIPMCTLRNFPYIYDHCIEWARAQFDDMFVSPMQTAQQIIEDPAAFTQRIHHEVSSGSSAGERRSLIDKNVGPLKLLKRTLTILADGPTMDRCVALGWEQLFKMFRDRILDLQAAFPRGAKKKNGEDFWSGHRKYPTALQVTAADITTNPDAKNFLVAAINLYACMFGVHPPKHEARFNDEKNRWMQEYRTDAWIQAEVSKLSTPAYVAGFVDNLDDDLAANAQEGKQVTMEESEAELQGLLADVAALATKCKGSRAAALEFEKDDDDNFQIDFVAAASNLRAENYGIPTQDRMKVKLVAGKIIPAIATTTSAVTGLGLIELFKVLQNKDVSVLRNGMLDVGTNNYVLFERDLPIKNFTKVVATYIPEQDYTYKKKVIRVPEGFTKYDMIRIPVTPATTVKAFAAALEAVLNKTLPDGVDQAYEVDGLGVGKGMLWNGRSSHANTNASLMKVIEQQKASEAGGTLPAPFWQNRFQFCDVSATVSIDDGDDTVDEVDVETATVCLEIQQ
Briefly: Leishmania donovani Ubiquitin Activating Enzyme (LdE1). Type of experiment: functional. The settings on record: 30 µM.

In experiment [3] the target is AMP-activated protein kinase, AMPK (Homo sapiens) (UniProt P54646+O43741+P54619+Q9UGJ0+Q9Y478+Q13131+Q9UGI9). The experiment in a line: AMP-dependent Kinase enzyme assay. An in vitro enzyme assay that detects ADP turnover that is directly proportional to AMPK activity. This uses naive AMPK that is activated during the assay with MK-8722. Type of experiment: functional. The settings on record: 30 µM.

For experiment [4], the target named is Sialic acid-binding Ig-like lectin 9 (Homo sapiens) (UniProt Q9Y336). The experiment in a line: Hs-Siglec9 ALPHAscreen SOP 20170721. The settings on record: 10 µM. A general note: In Alpha technology, singlet oxygen from a donor bead excites a nearby acceptor bead.
Sialic acid-binding Ig-like lectin 9 (Homo sapiens), sequence (Q9Y336 whole entry): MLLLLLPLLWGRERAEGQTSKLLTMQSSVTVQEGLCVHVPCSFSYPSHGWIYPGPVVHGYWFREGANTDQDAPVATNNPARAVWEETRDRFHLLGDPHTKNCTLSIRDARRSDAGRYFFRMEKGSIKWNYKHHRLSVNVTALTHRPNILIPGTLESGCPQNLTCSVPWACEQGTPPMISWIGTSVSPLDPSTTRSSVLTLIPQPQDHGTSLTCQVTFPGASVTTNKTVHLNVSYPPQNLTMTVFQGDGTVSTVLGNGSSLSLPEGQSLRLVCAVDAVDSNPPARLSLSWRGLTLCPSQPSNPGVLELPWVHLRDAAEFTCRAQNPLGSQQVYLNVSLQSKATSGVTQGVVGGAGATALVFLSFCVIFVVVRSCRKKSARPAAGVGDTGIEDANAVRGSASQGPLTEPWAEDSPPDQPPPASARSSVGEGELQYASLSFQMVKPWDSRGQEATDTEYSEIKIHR
The next experiment concerns Trypanosoma cruzi. The experiment in a line: Trypanosoma cruzi phosphomannomutase and mannose-1-phosphate guanylyltransferase assay. Type of experiment: functional. The settings on record: 10 µM.
Experiment [5] addresses T2, Arginase-2, mitochondrial (Homo sapiens) (UniProt P78540).
T2 sequence (whole entry): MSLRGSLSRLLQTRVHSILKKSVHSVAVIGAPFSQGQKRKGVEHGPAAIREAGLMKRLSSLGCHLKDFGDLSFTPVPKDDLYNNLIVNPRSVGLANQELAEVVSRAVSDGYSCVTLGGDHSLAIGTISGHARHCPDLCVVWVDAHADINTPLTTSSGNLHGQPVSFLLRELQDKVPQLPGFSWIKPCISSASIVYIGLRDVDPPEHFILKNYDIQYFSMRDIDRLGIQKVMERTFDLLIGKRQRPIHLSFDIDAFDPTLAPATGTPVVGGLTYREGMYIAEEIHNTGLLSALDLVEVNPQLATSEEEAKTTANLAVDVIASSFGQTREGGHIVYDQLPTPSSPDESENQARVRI
The experiment in a line: in vitro enzyme assay to detect the production of urea directly proportional to the activity of Arginase II. Note: in the data most compounds retested in dose-response had high values. The settings on record: 33.3 µM. Format: functional.

For experiment [6], the target named is T3, Proteasome subunit beta (Trypanosoma cruzi) (UniProt O96673).
T3 sequence (whole entry): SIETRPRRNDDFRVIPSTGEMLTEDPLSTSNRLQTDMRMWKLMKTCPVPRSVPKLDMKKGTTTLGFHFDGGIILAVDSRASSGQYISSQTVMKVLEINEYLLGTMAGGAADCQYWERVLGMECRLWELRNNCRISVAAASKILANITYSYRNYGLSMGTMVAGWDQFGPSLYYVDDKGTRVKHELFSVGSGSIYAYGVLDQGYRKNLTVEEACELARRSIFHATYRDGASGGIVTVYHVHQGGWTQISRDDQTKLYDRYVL
The experiment in a line: Trypanosoma cruzi proteasome chymotrypsin-like activity (TcProtChymo) assay. Note: in the data most compounds retested in dose-response had high values. Format: functional. The note with it: 9.37 µM.

A further experiment is filed under the species Homo sapiens. The experiment in a line: To identify inhibition of the IFN signalling (Jak-Stat) pathway via expression of an eGFP reporter gene under the control of an IFN-stimulated response element (ISRE) containing MxA promoter. Type of experiment: functional. The note with it: 30 µM. (A reporter such as luciferase makes a cellular process visible.)

The target in experiment [7] is T4, Tyrosyl-tRNA synthetase, putative (Trypanosoma cruzi (strain CL Brener)) (UniProt Q4DSP6).
T4 sequence (whole entry): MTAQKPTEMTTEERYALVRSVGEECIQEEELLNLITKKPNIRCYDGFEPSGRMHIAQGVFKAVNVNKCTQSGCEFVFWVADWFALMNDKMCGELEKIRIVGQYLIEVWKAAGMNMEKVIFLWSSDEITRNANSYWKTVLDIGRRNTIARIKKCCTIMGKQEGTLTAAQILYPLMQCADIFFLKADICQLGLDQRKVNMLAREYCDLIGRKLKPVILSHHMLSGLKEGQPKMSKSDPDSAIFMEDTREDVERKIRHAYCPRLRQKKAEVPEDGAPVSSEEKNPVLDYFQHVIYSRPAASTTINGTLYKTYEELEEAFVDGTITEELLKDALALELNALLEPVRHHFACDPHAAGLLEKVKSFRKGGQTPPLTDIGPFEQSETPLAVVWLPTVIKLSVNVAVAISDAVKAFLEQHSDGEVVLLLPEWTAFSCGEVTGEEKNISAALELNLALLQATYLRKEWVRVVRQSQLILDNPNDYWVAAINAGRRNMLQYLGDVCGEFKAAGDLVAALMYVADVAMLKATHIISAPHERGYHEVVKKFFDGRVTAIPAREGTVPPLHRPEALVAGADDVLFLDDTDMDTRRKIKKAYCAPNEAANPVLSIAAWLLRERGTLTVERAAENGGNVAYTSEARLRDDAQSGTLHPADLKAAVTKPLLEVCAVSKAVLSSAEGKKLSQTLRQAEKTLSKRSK
The experiment in a line: Trypanosoma cruzi tyrosyl tRNA synthetase (TcYRS) _High Tyrosine SOP. Note: in the data most compounds retested in dose-response had high values. Type of experiment: functional. The note with it: 30 µM.

Experiment [8] addresses T4, Tyrosyl-tRNA synthetase, putative (Trypanosoma cruzi (strain CL Brener)). The experiment in a line: Trypanosoma cruzi tyrosyl tRNA synthetase (TcYRS) SOP. Type of experiment: functional. The note with it: 30 µM.
Experiment [9] concerns the target Chromo domain-containing protein 1 (Saccharomyces cerevisiae (strain ATCC 204508 / S288c) (Baker's yeast)) (UniProt P32657). Briefly: ScCHD-1 Enzyme Inhibition Assay. Note: in the data most compounds retested in dose-response had high values. Format: functional. The settings on record: 30 µM.

Chromo domain-containing protein 1 (Saccharomyces cerevisiae (strain ATCC 204508 / S288c) (Baker's yeast)), sequence (P32657 whole entry, the tested form may be a part): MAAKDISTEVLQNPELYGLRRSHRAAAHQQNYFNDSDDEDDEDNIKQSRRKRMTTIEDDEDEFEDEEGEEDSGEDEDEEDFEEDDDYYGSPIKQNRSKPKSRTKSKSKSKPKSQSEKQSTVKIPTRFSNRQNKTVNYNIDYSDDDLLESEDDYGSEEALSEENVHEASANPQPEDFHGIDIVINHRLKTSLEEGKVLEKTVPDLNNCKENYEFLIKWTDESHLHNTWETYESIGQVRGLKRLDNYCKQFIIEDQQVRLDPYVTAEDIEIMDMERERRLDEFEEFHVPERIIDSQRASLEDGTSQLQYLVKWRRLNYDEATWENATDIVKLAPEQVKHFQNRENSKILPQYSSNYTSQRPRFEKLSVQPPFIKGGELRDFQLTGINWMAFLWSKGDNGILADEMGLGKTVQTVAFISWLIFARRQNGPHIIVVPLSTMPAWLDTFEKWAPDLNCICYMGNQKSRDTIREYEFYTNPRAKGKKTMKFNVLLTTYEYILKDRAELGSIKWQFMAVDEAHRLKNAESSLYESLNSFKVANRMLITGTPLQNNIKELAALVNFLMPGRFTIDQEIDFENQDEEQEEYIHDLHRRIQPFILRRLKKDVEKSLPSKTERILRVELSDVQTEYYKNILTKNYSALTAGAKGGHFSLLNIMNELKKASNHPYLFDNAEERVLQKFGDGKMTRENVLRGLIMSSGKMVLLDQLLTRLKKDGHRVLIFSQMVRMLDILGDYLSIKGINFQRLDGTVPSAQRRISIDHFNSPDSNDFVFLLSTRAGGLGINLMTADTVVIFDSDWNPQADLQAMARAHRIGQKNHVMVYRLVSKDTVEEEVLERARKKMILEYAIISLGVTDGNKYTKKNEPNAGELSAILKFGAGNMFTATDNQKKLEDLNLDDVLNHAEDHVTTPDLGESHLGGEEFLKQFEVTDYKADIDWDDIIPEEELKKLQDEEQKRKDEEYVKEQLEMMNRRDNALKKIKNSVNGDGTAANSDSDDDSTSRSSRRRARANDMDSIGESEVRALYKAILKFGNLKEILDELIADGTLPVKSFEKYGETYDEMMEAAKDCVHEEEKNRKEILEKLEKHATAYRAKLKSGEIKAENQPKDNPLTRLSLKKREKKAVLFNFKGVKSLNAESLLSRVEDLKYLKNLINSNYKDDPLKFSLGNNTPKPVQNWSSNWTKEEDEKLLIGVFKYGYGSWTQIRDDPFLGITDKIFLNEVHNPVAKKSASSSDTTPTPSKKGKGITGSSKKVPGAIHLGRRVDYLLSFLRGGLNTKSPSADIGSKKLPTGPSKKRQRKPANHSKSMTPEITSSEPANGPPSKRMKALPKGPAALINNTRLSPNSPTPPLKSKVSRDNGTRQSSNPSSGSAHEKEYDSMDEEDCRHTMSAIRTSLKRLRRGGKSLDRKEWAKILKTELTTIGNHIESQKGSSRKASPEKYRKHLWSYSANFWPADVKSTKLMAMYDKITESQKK

In the case of `COc1ccc(CNCC2CC2)cc1F`, the Percent Effect in experiment [1] was -3.45%; in experiment [2] it was 0%; in experiment [3], 3.06%; in [4] it was 6.66%; in the experiment with Trypanosoma cruzi it was 1.56%; in [5], -1.67%. Also, the Percent Effect is 3.47% in experiment [6]; -5.14% in the experiment filed under Homo sapiens; 4.95% in experiment [7]; 3.66% in experiment [8]; -2.56% in [9].
Consider `O=c1cc(CN2CCCC(CCc3c(F)cccc3F)C2)[nH]c(=O)[nH]1` (stereo not given), for which the Percent Effect is 1.76% in experiment [1]; 10.8% in experiment [2]; -7.22% in [3]; 1.61% in experiment [4]; 4.25% in the experiment with Trypanosoma cruzi; 14.3% in experiment [5]. For the same compound, the Percent Effect in experiment [6] was 16.7%; in the experiment listed under Homo sapiens, 25%; in experiment [7] it was 10.1%; in [8] it was 19.5%; in experiment [9], -4.32%.
Take `CN(CCOc1cccc(CN)c1)C1CCOCC1`: the Percent Effect in experiment [1] was 1.04%; in [2], 2.7%; in [3], -5.71%; in experiment [4], -2.08%; with Trypanosoma cruzi it was 1.54%; in experiment [5], -5.24%. The Percent Effect in experiment [6] is 7.41%; in the experiment filed under Homo sapiens, -5.29%; in experiment [7], 1.59%; in experiment [8], 9.76%; in [9], 13.5%.
As to `CC(Cn1ccnc1)NC(=O)C1(c2ccc3c(c2)OCCO3)CCCC1` (stereo not given), the Percent Effect was -1.6% in [1]; 20.2% in experiment [2]; -9.88% in experiment [3]; -5.21% in experiment [4]; 1.79% with Trypanosoma cruzi; -2.66% in experiment [5]. Also, the Percent Effect in [6] was 15.2%; in the experiment filed under Homo sapiens it was 10.3%; in [7], 6.4%; in experiment [8], 24.1%; in experiment [9], -7.42%.
Regarding `CN(C)C(=O)CS(=O)(=O)Cc1cc(Cl)c2c(c1)OCO2`, the Percent Effect in experiment [1] was -3.08%; in [2], 18.4%; in experiment [3], -1.27%; in [4] it was 2.86%; in the experiment on Trypanosoma cruzi it was -0.654%; in experiment [5] it was 3.96%. The Percent Effect is 5.16% in experiment [6]; -13.9% in the experiment listed under Homo sapiens; 6.4% in [7]; 23.5% in experiment [8]; -7.39% in [9].
In the case of `CN(CCCOc1ccc(F)cc1)Cc1nc2c(cnn2C)c(=O)[nH]1`, the Percent Effect is -0.991% in experiment [1]; 15.8% in experiment [2]; 0.698% in [3]; -3.57% in [4]; 4.39% in the experiment on Trypanosoma cruzi; 1.8% in experiment [5]. Moreover, the Percent Effect in [6] is 14.8%; in the experiment listed under Homo sapiens it was 0.0389%; in experiment [7] it was 8.37%; in experiment [8], 23.5%; in [9], -8.26%.
As to `CC1CCCN(Cc2c(C3CCOCC3)[nH]c3ncccc23)C1` (stereo not given), the Percent Effect in experiment [1] was -2.15%; in [2], 25.7%; in [3] it was 4.08%; in [4] it was -6.47%; in the experiment on Trypanosoma cruzi, 0.198%; in experiment [5] it was -6.26%. Besides, the Percent Effect in experiment [6] was 14.3%; in the experiment filed under Homo sapiens, 11%; in experiment [7], 2.15%; in experiment [8], 11.7%; in [9] it was -12%.
As for `O=C(NCc1cccnc1-n1cccn1)C1CC(=O)N(CC2CC2)C1` (stereo not given), the Percent Effect in experiment [1] is 1.42%; in experiment [2], -2.6%; in [3], 12.9%; in experiment [4] it was -3.81%; with Trypanosoma cruzi, -3.43%; in experiment [5], 7.37%. Moreover, the Percent Effect in experiment [6] was 2.99%; in the experiment filed under Homo sapiens, 18.6%; in experiment [7] it was -0.952%; in experiment [8], -2.35%; in experiment [9] it was -13.5%.
As to `Cc1ccc(CC(=O)N2CCOC(c3nc(C)n[nH]3)C2)cn1` (stereo not given), the Percent Effect in [1] was -3.84%; in experiment [2] it was 20.8%; in experiment [3] it was -6.18%; in experiment [4] it was 28.2%; with Trypanosoma cruzi, 3.79%; in [5], 5.74%. Also, the Percent Effect was 5.96% in experiment [6]; -6.79% in the experiment listed under Homo sapiens; 6.32% in experiment [7]; 12.8% in experiment [8]; -3.82% in [9].
As for `Cc1ccc(C(=O)N2CCSCC2)cc1NC(=O)Cn1cncn1`, the Percent Effect in experiment [1] was -4.05%; in experiment [2], 16.4%; in experiment [3] it was -5.58%; in [4] it was 10.2%; in the experiment with Trypanosoma cruzi, 7.74%; in [5] it was -7.98%. For the same compound, the Percent Effect is 17.6% in experiment [6]; -4.75% in the experiment listed under Homo sapiens; 6.25% in [7]; 18.5% in experiment [8]; -7.01% in experiment [9].
